Screening results: PubChem, National Center for Advancing Translational Sciences (NCATS)
HepG2 tox = kills HepG2 cells in TGF-b inhibitor counter-screen | HepG2 CAGA-GFP viability, ATP luminescence, 18 h | Potency, µM (titrated, usually from 46.1 µM), inactives show top-dose activity change, negative = cytotoxicity, usual class: cytotoxic | 0.76% of 410,000 active
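CellTiter-Glo luminescence gave cytotoxicity after 18 hours at 37 degrees C. The cells were HepG2 CAGA-GFP in 1% FBS DMEM, stimulated with 500 pg/mL TGF-beta after compound addition. %Activity was normalised to no-cell wells (complete cell-killing) and DMSO (no toxicity), and curves were fitted and classified.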
ATXN2 expr inh = ATXN2 expression inhibition. 0.72% of 360,000 active. HEK-293 ATXN2-luciferase reporter, luminescence, 24 h. Potency, µM (highest dose often 57 µM), without a hit: at the highest dose activity change, negative = inhibition, hits mostly inhibitors. AID 1745845; also: % is scaled to controls: 0 for no effect and ±100 for the full control effect; nearly all actives have a fitted effect of over 55% in size
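ATXN2-luciferase reporter cells (luciferase flanked by upstream and downstream ATXN2 gene portions) were treated 24 h at 37 °C with compounds at up to 57 uM. SteadyGlo luminescence gave expression; GF-AFC fluorescence gave viability.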
TGFb inhibitor = blocks TGF-b signaling. Potency, µM (top dose mostly 46.1 µM), for inactives: at the highest dose activity, negative = inhibition, actives largely listed as inhibitors. 1.2% of 410,000 active. HepG2 CAGA-GFP TGF-b/SMAD3 reporter, GFP fluorescence, 18 h; TGF-beta stimulated, 500 pg/mL final; also: % is scaled to controls: 0 for no effect and ±100 for the full control effect; nearly all actives have a fitted effect of over 65% in size
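Per well, imaged GFP fluorescence of HEPG2 CAGA-GFP cells gives the signal; cells get compound, then TGF-beta (500 pg/mL final), 18 h at 37 degrees C; %Activity versus -TGF-beta and +DMSO controls.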
ATXN viability = viability counter-screen for ATXN expression inhibitors | S2 cells (HEK-293 line with an ATXN2-luciferase reporter) viability, CellTiter-Fluor protease fluorescence, 24 h | Potency, µM (top dose mostly 56.7 µM), hits mostly cytotoxic | 0.49% of 400,000 active | AID 651635; also: nearly all actives have a fitted effect of over 40% in size
Nrf2 inh = inhibitors of Nrf2 signaling; A549 ARE-Fluc reporter, luciferase luminescence, 18-24 h; Potency, µM (highest dose often 46 µM), inactives show at the highest dose activity change, negative = inhibition, actives largely listed as inhibitors; 2.1% of 360,000 active; AID 504444; also: % is scaled to controls: 0 for no effect and ±100 for the full control effect; nearly all actives have a fitted effect of over 60% in size
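Nrf2 activity is the BugLite luminescence, read 15 min after reagent at room temperature, following CellTiter-Fluor cytotoxicity readout (30 min, 37C). Compound titrations were applied for 18-24 h to 5000 A549 ARE_Fluc cells/well in 5% FBS OPTI-MEM.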
A549 viability = counter-screen for Nrf2 inhibitors: cytotoxicity in A549 cells | A549 ARE-Fluc cells, CellTiter-Fluor viability, 18-24 h | Potency, µM (series often up to 46 µM), without a hit: at the highest dose activity change, negative = cytotoxicity, usual class: inhibitors | 0.16% of 390,000 active | AID 504648; also: % is scaled to controls: 0 for no effect and ±100 for the full control effect
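A549 ARE-Fluc cells in 5% FBS OPTI-MEM, 5000 cells/well, rested 2 h then exposed to compounds in concentration-response for 18-24 h at 37 °C. Viability by CellTiter-Fluor fluorescence (Ex 405/Em 525) after 30 min; luciferase luminescence (BugLite, 15 min, RT) read afterwards.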
An asterisk follows results filed as active; i = inactive; ? = inconclusive; . = not tested or not shown; [ ] = another dose, or the depositor's remark. Sampled rows, rich in hits. Any-hit rate of the full collection: about 3.8%. Calls follow the shape of the dose curve; as a rule, active = well fitted curve in the direction sought with a large enough effect; inconclusive = small, poorly fitted or top-dose-only effect, or another doubt; inactive = no such curve, though single readings can be large; an effect the other way counts as inactive or inconclusive. Potency is read from the fitted curve at half-maximal effect.

SMILES | HepG2 tox | ATXN2 expr inh | TGFb inhibitor | ATXN viability | Nrf2 inh | A549 viability
CC(=O)Oc1ccc(-c2nc(-c3ccccc3)no2)cc1 | -43% | . | -5% | . | . | .
Cc1cccc(-c2nc(CSCC(=O)N3CCN(Cc4ccc5c(c4)OCO5)CC3)c(C)o2)c1 | -11% | -14% | ? | ? | 21µM* | 2%
CCCCn1c(N)c(N(CCOC)C(=O)CN(C)CC(=O)Nc2ccc(Cl)c(Cl)c2)c(=O)[nH]c1=O | -83% | -13% | -12% | i | 12% | 2%
CCN1CCN(C(=O)CN2C(=O)COc3ccc(C)cc32)CC1 | -4% | -11% | -3% | i | -1% | 0%
Cc1ccc(CN2CCN(CCCn3cnc4c(OCc5ccccc5)ncnc43)CC2)cc1 | -35% | ? | ? | ? | ? | ?
COCCn1c(SCC(=O)Nc2cccc(S(N)(=O)=O)c2)nc2cc(Cl)ccc2c1=O | 11% | -15%[11.3 µM] | 3% | i | -20% | -10%
CC1c2cc3c(cc2CCN1CC(=O)Nc1ccccc1)OCCCO3 (centres undefined) | -35% | -17% | -12% | i | 18µM* | -11%
COc1ccccc1CNS(=O)(=O)c1ccc(-c2cc(C(F)(F)F)on2)s1 | -37% | . | ? | . | ? | -2%
Cc1nnc(NC(=O)CSc2ncnc3c2cnn3-c2ccccc2C)s1 | 3% | -33% | 0% | i | ? | -2%
Cc1cc(C)cc(N(CC(=O)NC2CCCCC2)C(=O)CCCC(=O)Nc2ccccn2)c1 | 11µM* | -10% | -16% | i | 21µM* | ?
O=C(c1cc2c(s1)-c1ccccc1S(=O)(=O)C2)N1CCN(Cc2ccccc2)CC1 | -40% | ? | -37% | i | 18µM* | -15%
CS(=O)(=O)c1nc(-c2ccc(Br)cc2)cc(-c2ccccc2)c1C#N | -102% | ? | -17% | . | ? | ?
Cc1cccn2c(=O)c(C=O)c(N3CCN(c4ccc(F)cc4)CC3)nc12 | 4% | -35% | -2% | ? | 16µM* | -10%
Cc1ccc(C)c(NC(=O)C(=O)NCCc2csc3nc(-c4ccccc4C)nn23)c1 | -18% | 3% | -3% | i | . | 0%
CCC(=O)N1CCC1(C)C(=O)Nc1ccc2c(c1)OCO2 (centres undefined) | -16% | 9% | 14µM* | i | . | .
COc1ccccc1N1CCN(Cc2ccco2)CC1 | 0% | -2% | -8% | ? | 0% | -4%
Nc1cc2c3c(cccc3c1)C(=O)N(CCN1CCCC1)C2=O | -15% | ? | ? | ? | 13µM* | ?
Cc1nc([N+](=O)[O-])c(Br)n1CC(=O)c1ccc(Br)cc1 | -94% | -19% | ? | ? | 23µM* | 16µM*
COc1ccc2c(=O)cc(-c3ccncc3)oc2c1OC | -26% | -25% | ? | i | 16µM* | -20%
Cc1c(Cl)ccc2sc(N3CCN(C(=O)C(C)C)CC3)nc12 | -33% | ? | ? | ? | . | -2%
Nc1cccc(Nc2nc(OC(C(F)(F)F)C(F)(F)F)nc(OC(C(F)(F)F)C(F)(F)F)n2)c1 | 11µM* | -25% | ? | i | ? | ?
Cc1ccc(CCNC(=O)C(C)n2nc(C)c3c(C)n(-c4ccccc4)nc3c2=O)cc1 (centres undefined) | -18% | -19% | -10% | i | -18% | 1%
O=C1CC[C@@H](C(=O)NCC2Cc3cc(Cl)cc(-c4ccc5[nH]ccc5c4)c3O2)N1 (some centres undefined) | . | . | . | i | . | .
CCCCCNC(=O)c1cc2c(=O)n3ccccc3nc2n1C | 0% | . | ? | . | 18µM* | -3%
